According to PubChem BioAssay (NCATS):
Records with an inconclusive call do not appear. Calls of active or inactive are those of the source. Calls come from the whole dose curve; as a rule, active = well fitted curve in the direction sought with a large enough effect; inconclusive = small, poorly fitted or top-dose-only effect, or another doubt; inactive = no such curve, though single readings can be large; an effect the other way counts as inactive or inconclusive.

Tests used:
CRL-7250 = normal cell line; assay: Cytotoxic Profiling of Annotated Libraries Using Quantitative High-Throughput Screening (AID 1296008); settings: Five cell lines viability, CellTiter-Glo ATP luminescence, 48-72 h; max response: stronger effect = lower value; note: nearly all actives have a fitted effect of over 60% in size; for max response: % is set by controls: 0 for no effect and ±100 for the full control effect
In short: (§1)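 Cytotoxicity was measured as CellTiter-Glo ATP luminescence, read after 10 min at room temperature. Compound treatment of the cells lasted 48 or 72 hr at 37 degrees Celsius in a qHTS format.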

HEK293 = assay: as above; settings: Five cell lines viability, CellTiter-Glo ATP luminescence, 48-72 h; max response: stronger effect = lower value
In short: as §1

HaCat [1] = assay: as above; settings: Five cell lines viability, CellTiter-Glo ATP luminescence, 48-72 h; max response: stronger effect = lower value
In short: as §1

KB-3-1 = assay: as above; settings: Five cell lines viability, CellTiter-Glo ATP luminescence, 48-72 h; max response: stronger effect = lower value
In short: as §1

NIH3T3 [2] = assay: as above; settings: Five cell lines viability, CellTiter-Glo ATP luminescence, 48-72 h; max response: stronger effect = lower value
In short: as §1

HACAT [3] = assay: qHTS assay to identify novel small-molecules to repurpose for Merkel cell carcinoma treatment (AID 1296009); settings: MCC and control cell lines, CellTiter-Glo viability, 72 h; at 44.8 µM (top of the series) unless noted; note: nearly all actives have a fitted effect of over 60% in size
In short: (§2)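 After compound transfer in DMSO, plates were kept 72 hr at 37 degree celsius. Luminescent ATP signal from CellTiter-Glo served as viability measure, normalized against DMSO and no-cell controls.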

NIH3T3 [4] = assay: as above; settings: MCC and control cell lines, CellTiter-Glo viability, 72 h; at 44.8 µM (top of the series) unless noted
In short: as §2

C33A = assay: Primary qHTS to identify gynecologic anti-cancer compounds using libraries of approved drugs and bioactive compounds (AID 1345084); settings: Gynecologic cancer cell panel viability, ATPlite luminescence, 48 h; series mostly up to 57.5 µM; note: % is set by controls: 0 for no effect and ±100 for the full control effect; nearly all actives have a fitted effect of over 55% in size
In short: (§3)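 Cells, 1,000 per well, were allowed to settle for 16 h at 37 C before compound addition. Five concentrations were tested for 48 h, and viability was read by ATPlite luminescence after 15 min at room temperature.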

CAOV3 = assay: as above; settings: Gynecologic cancer cell panel viability, ATPlite luminescence, 48 h; series mostly up to 57.5 µM
In short: as §3

CASKI = assay: as above; settings: Gynecologic cancer cell panel viability, ATPlite luminescence, 48 h; series mostly up to 57.5 µM
In short: as §3

Es-2 = assay: as above; settings: Gynecologic cancer cell panel viability, ATPlite luminescence, 48 h; series mostly up to 57.5 µM
In short: as §3

HeLa = assay: as above; settings: Gynecologic cancer cell panel viability, ATPlite luminescence, 48 h; series mostly up to 57.5 µM
In short: as §3

Hek293T = assay: as above; settings: Gynecologic cancer cell panel viability, ATPlite luminescence, 48 h, control line for the selectivity index; series mostly up to 57.5 µM
In short: as §3

JEG-3 = assay: as above; settings: Gynecologic cancer cell panel viability, ATPlite luminescence, 48 h; series mostly up to 57.5 µM
In short: as §3

OV90 = assay: as above; settings: Gynecologic cancer cell panel viability, ATPlite luminescence, 48 h; series mostly up to 57.5 µM
In short: as §3

PA-1 = assay: as above; settings: Gynecologic cancer cell panel viability, ATPlite luminescence, 48 h; series mostly up to 57.5 µM
In short: as §3

CCC(C)C1NC(=O)C2C(C)CCN2C(=O)C(CC(O)CO)OC(=O)CCNC(=O)C(C)N(C)C(=O)C(C(C)C)N(C)C1=O (centres undefined)
inactive: max response (CRL-7250) -3.99% | max response (HEK293) -0.256% | outcome (HaCat [1]) | max response (KB-3-1) 0.529% | outcome (NIH3T3 [2]) | outcome (HACAT [3]) inactive [at 17.4 µM] | outcome (NIH3T3 [4]) inactive [at 17.4 µM] | Potency (C33A) | Potency (CAOV3) | outcome (CASKI) | Potency (Es-2) | Potency (HeLa) | Potency (Hek293T) | Potency (JEG-3) | Potency (OV90) | Potency (PA-1)

CC(=O)O[C@@H]1[C@H](O[C@@H]2O[C@H](CO)[C@@H](O)[C@H](O)[C@H]2O)[C@@H](O[C@@H]2O[C@@H](C)[C@H](O)[C@@H](O[C@@H]3O[C@H](CO)[C@@H](O)[C@H](O)[C@H]3O)[C@H]2O)[C@H](OC(=O)[C@]23CCC(C)(C)C[C@H]2C2=CCC4[C@@]5(C)C[C@H](O)[C@H](O[C@@H]6O[C@H](C(=O)O)[C@@H](O)[C@H](O)[C@H]6O)[C@@](C)(C(=O)O)C5CC[C@@]4(C)[C@]2(C)CC3)O[C@@H]1C (some centres undefined)
inactive: max response (CRL-7250) -5.6% | max response (HEK293) -5.4% | outcome (HaCat [1]) | outcome (KB-3-1) | outcome (NIH3T3 [2]) | outcome (HACAT [3]) inactive [at 9.27 µM] | outcome (NIH3T3 [4]) inactive [at 9.27 µM] | activity change, negative = cytotoxicity (C33A) 2.77% [at 6.55 µM] | activity change, negative = cytotoxicity (CAOV3) -7.98% [at 6.55 µM] | activity change, negative = cytotoxicity (CASKI) -0.483% [at 6.55 µM] | activity change, negative = cytotoxicity (Es-2) -0.374% [at 6.55 µM] | activity change, negative = cytotoxicity (HeLa) 0.873% [at 6.55 µM] | activity change, negative = cytotoxicity (Hek293T) 0.423% [at 6.55 µM] | activity change, negative = cytotoxicity (JEG-3) 0.0867% [at 6.55 µM] | activity change, negative = cytotoxicity (OV90) 12.5% [at 6.55 µM] | activity change, negative = cytotoxicity (PA-1) 1.9% [at 6.55 µM]

CSCC1OC(n2cnc3c(=O)[nH]cnc32)C(O)C1O (centres undefined)
inactive: max response (CRL-7250) -7.17% | max response (HEK293) -2.06% | outcome (HaCat [1]) | max response (KB-3-1) 2.69% | outcome (NIH3T3 [2]) | outcome (HACAT [3]) | outcome (NIH3T3 [4]) | Potency (C33A) | Potency (CAOV3) | outcome (CASKI) | Potency (Es-2) | Potency (HeLa) | Potency (Hek293T) | Potency (JEG-3) | Potency (OV90) | Potency (PA-1)

CC[C@@H]1[C@H]2CCCCN3C(=O)C[C@H]([C@@H]4[C@H]1OC(=O)[C@H]4C)[C@@H]23
inactive: max response (CRL-7250) -4.41% | max response (HEK293) -4.7% | outcome (HaCat [1]) | max response (KB-3-1) -6.87% | outcome (NIH3T3 [2]) | outcome (HACAT [3]) | outcome (NIH3T3 [4]) | Potency (C33A) | Potency (CAOV3) | outcome (CASKI) | Potency (Es-2) | Potency (HeLa) | Potency (Hek293T) | Potency (JEG-3) | Potency (OV90) | Potency (PA-1)

CC1C(=O)OCC2=CC[N+]3([O-])CCC(OC(=O)C(C)(O)C1(C)O)C23 (centres undefined)
inactive: max response (CRL-7250) 2.6% | max response (HEK293) 3.51% | outcome (HaCat [1]) | max response (KB-3-1) 7.03% | outcome (NIH3T3 [2]) | outcome (HACAT [3]) | outcome (NIH3T3 [4]) | Potency (C33A) | Potency (CAOV3) | outcome (CASKI) | Potency (Es-2) | Potency (HeLa) | Potency (Hek293T) | Potency (JEG-3) | Potency (OV90) | Potency (PA-1)

Cn1c2ccc(NC(=O)c3ccccc3)cc2c(=O)n2nc(C(=O)O)cc12
inactive: outcome (CRL-7250) | max response (HEK293) -1.26% | outcome (HaCat [1]) | max response (KB-3-1) 0.84% | outcome (NIH3T3 [2]) | outcome (HACAT [3]) inactive [at 17.4 µM] | outcome (NIH3T3 [4]) inactive [at 17.4 µM] | Potency (C33A) | Potency (CAOV3) | outcome (CASKI) | Potency (Es-2) | Potency (HeLa) | Potency (Hek293T) | Potency (JEG-3) | Potency (OV90) | Potency (PA-1)

CC[C@H]1OC(=O)[C@H](C)C(=O)[C@H](C)[C@@H](OC2O[C@H](C)C[C@H](N(C)C)[C@H]2O)[C@@H](C)C[C@@H](C)C(=O)/C=C/[C@]1(C)O (some centres undefined)
inactive: max response (CRL-7250) -0.333% | max response (HEK293) -11.3% | outcome (HaCat [1]) | max response (KB-3-1) 7.73% | outcome (NIH3T3 [2]) | outcome (HACAT [3]) inactive [at 17.4 µM] | outcome (NIH3T3 [4]) inactive [at 17.4 µM] | Potency (C33A) | Potency (CAOV3) | outcome (CASKI) | Potency (Es-2) | Potency (HeLa) | Potency (Hek293T) | Potency (JEG-3) | Potency (OV90) | Potency (PA-1)

CCC(C)/C=C(C)/C=C/C(=O)C1CCC(O)C(C)(O)C1=O (centres undefined)
inactive: max response (CRL-7250) 4.93% | max response (HEK293) 0.989% | outcome (HaCat [1]) | max response (KB-3-1) 9.09% | outcome (NIH3T3 [2]) | outcome (HACAT [3]) | outcome (NIH3T3 [4]) | Potency (C33A) | Potency (CAOV3) | outcome (CASKI) | Potency (Es-2) | Potency (HeLa) | Potency (Hek293T) | Potency (JEG-3) | Potency (OV90) | Potency (PA-1)

CC12CC(c3ccoc3)OC(=O)C1CCC1(C)C2CCC(O)C1(C)O (centres undefined)
inactive: outcome (CRL-7250) | max response (HEK293) 0.137% | outcome (HaCat [1]) | max response (KB-3-1) 6.59% | outcome (NIH3T3 [2]) | outcome (HACAT [3]) | outcome (NIH3T3 [4]) | Potency (C33A) | Potency (CAOV3) | outcome (CASKI) | Potency (Es-2) | Potency (HeLa) | Potency (Hek293T) | Potency (JEG-3) | Potency (OV90) | Potency (PA-1)
